Screening results from PubChem.
Pf growth 48h: P. falciparum growth inhibition at 48 hours (one generation). P. falciparum luciferase growth in erythrocytes, 48 h. Potency, µM (titrated, usually from 28.7 µM), for the others: top-dose activity change, negative = inhibition, usual class: inhibitors. 310,000 compounds, 5.9% hits; active = well fitted inhibition curve with a large enough effect; inconclusive = small, poorly fitted or top-dose-only effect, or another doubt; inactive = no such curve, though single readings can be large or run the other way; note: % is set by controls: 0 for no effect and ±100 for the full control effect
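Compounds are pin-transferred into medium, infected erythrocytes (2% hematocrit, 0.1% parasitemia final) are added, and plates sit one parasite generation at 37 C in 5% CO2. Detection reagent is then added and luminescence measured.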
SARS PLpro yeast: SARS-CoV PLP inhibition in yeast; AID 485353; 330,000 compounds, 0.19% hits; Potency, µM (doses to about 32.9 µM), for inactives: top-dose activity, positive = growth rescue, actives largely listed as activators; S. cerevisiae expressing SARS-CoV PLpro, growth rescue; note: 0% is about no effect; nearly all actives have a fitted effect of over 55% in size
Pf growth 96h: P. falciparum growth inhibition at 96 hours. P. falciparum luciferase reporter growth, 96 h. Potency, µM (series often up to 28.7 µM), for inactives: at the highest dose activity change, negative = inhibition, most hits filed as inhibitors. 320,000 compounds, 6.9% hits. AID 504834; active = well fitted inhibition curve with a large enough effect; inconclusive = small, poorly fitted or top-dose-only effect, or another doubt; inactive = no such curve, though single readings can be large or run the other way; note: % is set by controls: 0 for no effect and ±100 for the full control effect
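Parasite growth measured via integrated firefly luciferase reporter in P. falciparum. Infected erythrocytes at 2% hematocrit, 0.05% parasitemia final were treated 96 hours at 37 C under 5% CO2, and luminescence was read.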
NS1 inh: influenza NS1 inhibition; 270,000 compounds, 0.4% hits; Potency, µM (titrated, usually from 46.1 µM), for inactives: at the highest dose activity, positive = more growth; note: actives are rising curves; nearly all actives have a fitted effect of over 50% in size
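Compounds were scored for reversing the slow growth caused by influenza A NS1 in S. cerevisiae, measured by optical density at 600 nm. Assay medium contained 2% galactose at pH 6.0; NS1-free yeast of the same strain were the positive control.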
Active calls of the source: *; ? = inconclusive; nt = not tested or not shown; ! = not confirmed by another sample. A selection: hits, their analogues and other compounds. The true share with any hit is near 10%. Unless noted, calls come from the whole dose curve. Potency is the fitted concentration of half-maximal effect.

SMILES | Pf growth 48h | SARS PLpro yeast | Pf growth 96h | NS1 inh
COc1ccccc1NS(=O)(=O)c1cc(NC(=O)c2ccncc2)ccc1N1CCOCC1 | ? | 0.5% | 14.7µM* | -3.4%
C[C@@H]1CC=C[C@H]2[C@H]1C(=O)N(Cc1ccccc1)[C@H]2c1ccc(-c2ccoc2)cc1F | ? | -14.2% | ? | -44.9%
Cc1c(C)c2c(OCC(=O)Nc3cccnc3)cc3c(c2oc1=O)CCC(C)(C)O3 | ? | -0.9% | 4.15µM* | -12.9%
COc1cccc(NC(=O)C(=O)NCCC2CCCCN2S(=O)(=O)c2ccccc2)c1 (stereo unspecified) | 43.1% | nt | -49.9% | nt
COC(=O)c1ccccc1NC(=O)C1COc2ccccc2O1 (stereo unspecified) | -15.9% | -9.8% | -5.7% | -12.0%
CCCOc1ccccc1Nc1nnc(C)c(=O)[nH]1 | 15.3% | 3.5% | 13.1µM* | -2.9%
CCOC(=O)c1ccccc1NC(=O)Cc1sc(-c2cccnc2)nc1-c1ccc(C)cc1 | 4.15µM* | 0.4% | 2.62µM* | 19.8%
Fc1ccc(C(OCCN2CCN(CCCc3ccccc3)CC2)c2ccc(F)cc2)cc1 | 12µM* | nt | -101.1% | -47.6%
COc1ccc(NC(=O)C2CCN(S(=O)(=O)c3ccc(N4CCCC4=O)cc3)CC2)c(OC)c1 | ? | 4.3% | ? | 8.2%
COc1ccccc1CN1CCC(CNS(=O)(=O)c2cc(-c3cc(C)no3)ccc2C)CC1 | 4.65µM* | 0.7% | -37.2% | 4.0%
O=C(CN1C(=O)NC2(CCCCC2)C1=O)N1CCN(c2ncccn2)CC1 | 7.6% | -1.3% | -8.4% | nt
c1ccc2c(c1)NC1(CCCCCC1)n1c-2nc2ccccc21 | 117.0% | -17.9% | nt | -61.0%
CC(C)(C)n1nc2c(c1NC(=O)c1cc(Cl)ccc1[N+](=O)[O-])CS(=O)(=O)C2 | 5.7% | 8.7% | 4.9% | 6.4%
CCOc1ccc(NC(=S)NC(=O)/C=C/c2ccco2)cc1 | -22.0% | 7.0% | 11.7µM* | 12.4%
Cn1cnnc1Sc1cc(N2CCN(S(=O)(=O)c3ccc(Cl)c(Cl)c3)CC2)ccc1[N+](=O)[O-] | 11.7µM* | 6.4% | -2.0% | 24.8%
CC12CC3CC(C)(C1)CC(C(=O)NCc1cccnc1)(C3)C2 | 51.9% | -5.8% | 3.7µM* | 1.1%
COC(=O)C1=CNC=C(C(=O)OC)C1c1ccc(Cl)cc1 | 9.28µM* | 2.9% | 1.3% | -3.2%
Cc1ccc(S(=O)(=O)/N=C2/C=C(Sc3ncn[nH]3)C(=O)c3ccccc32)cc1 | 1.47µM* | -75.4% | 16.5% | -31.5%
Cc1ccc2oc(=O)c3cc(C(=O)NCCCN4C(C)CCCC4C)sc3c2c1 (stereo unspecified) | ? | 0.0% | -4.1% | 2.8%
O=C(c1ccc(S(=O)(=O)N2CCCC2)cc1)N1CCCCCC1 | ? | 1.1% | -2.5% | 2.6%
Cc1cc(=O)[nH]c2c(C)c(N)ccc12 | 2.1% | -7.1% | ? | 1.6%
Cc1[nH]c2ccc(C(=O)OC(C)C(=O)NC3(C#N)CCCCC3)cc2c1C (stereo unspecified) | ? | 5.9% | -21.7% | nt
COc1ccc(-c2oc3c(OC)c(OC)c(OC)c(O)c3c(=O)c2OC)cc1OC | ? | 13.5% | 3.29µM* | 9.1%
O=C(CNS(=O)(=O)c1ccccc1)Nc1ccc2c(c1)OCO2 | 26.6% | 9.8% | -1.5% | nt
CCCC(=O)Nc1ccc(C(=O)N/N=C/c2ccc([N+](=O)[O-])o2)cc1 | -91.6% | -7.6% | 1.65µM* | 2.4%
SMILES | Pf growth 48h | SARS PLpro yeast | Pf growth 96h | NS1 inh
COc1ccc(NC(=O)COc2coc(CN3CCCc4ccccc43)cc2=O)cc1 | 2.3% | -1.6% | ? | nt
CCCn1c(SCC(=O)Nc2cccc(Cl)c2Cl)n[nH]c1=O | -4.9% | -2.0% | -29.5% | nt
CC(C)NC(=O)CSc1nnc(CNC(=O)OC(C)(C)C)n1C | 1.85µM* | -1.2% | 40.2% | -12.2%
Cc1cc(C)cc(CN2CCC(Oc3ccc(C(=O)N4CCCC4)cc3)CC2)c1 | 11.7µM* | -0.5% | -19.4% | -5.7%
COc1cc2cc(CN(CCN3CCOCC3)C(=O)Nc3ccc(F)cc3)c(=O)[nH]c2cc1OC | ? | -2.3% | 0.0% | -3.7%
CC1CCC2C(=O)N(c3cccc(C(=O)Nc4ccccc4Cl)c3)C(=O)C2C1 (stereo unspecified) | -14.5% | 11.9% | 11.7µM* | -4.1%
O=C(O)c1cc(C(=O)C(=O)c2cc(C(=O)O)c(O)c3ccccc23)c2ccccc2c1O | nt | nt | nt | -0.8%
CC(C)N1CCc2c(sc(NC(=O)c3ccc(S(=O)(=O)N4CCOCC4)cc3)c2C#N)C1 | -12.9% | 1.6% | ? | -8.1%
CC(C)(Oc1ccc(-c2cccc3ccccc23)cc1)C(=O)O | nt | nt | nt | -11.8%
CN(C)c1ccc(CN(C(=O)c2cccs2)C2CCS(=O)(=O)C2)cc1 (stereo unspecified) | 4.8% | -4.5% | 18.2% | -2.9%
CC(=O)c1ccc(OCCCC(=O)Nc2cccc(S(=O)(=O)N3CCCCC3)c2)cc1 | 13.1µM* | -0.5% | ? | nt
Cc1cc(C)cc(-n2c(O)c(C=Nc3ccc(N4CCOCC4)cc3)c(=O)[nH]c2=S)c1 | -3.3% | -5.9% | 24.6% | 21.2%
COc1cc(O)c(C(CC(=O)N2CCCC(C)C2)c2cc(OC)c(OC)c(OC)c2)c(OC)c1 (stereo unspecified) | ? | 1.0% | ? | -2.0%
COc1ccc(OCC(=O)Nc2ccc(OC)c(S(=O)(=O)N3CCCCC3)c2)cc1 | -6.4% | 1.1% | 6.6% | nt
CCOC(=O)C1=C(C)NC(C)=C(C(=O)OC)C1c1ccco1 (stereo unspecified) | ? | -1.0% | 13.1µM* | 1.4%
O=C(c1cc([N+](=O)[O-])ccc1N1CCOCC1)N1CCN(S(=O)(=O)c2cc(Cl)ccc2Cl)CC1 | 10.4µM* | 2.3% | ? | nt
CSc1cccc(N2CC(C(=O)Nc3ccccc3N3CCCC3)CC2=O)c1 (stereo unspecified) | ? | -1.4% | 12.4% | nt
CCOc1ccc2nc(NC(=O)C3CSC4(C)CCC(=O)N34)sc2c1 (stereo unspecified) | 21.7% | -5.9% | 13.8% | nt
CC(C)CCNC(=O)c1sc2ccc(S(=O)(=O)N3CCCCC3)cc2c1N | 13.1µM* | 5.4% | 0.0% | ?
Cc1cc(C)cc(NC(=O)N2CCN(C/C=C/c3ccccc3)CC2)c1 | -7.9% | -0.6% | 2.94µM* | -1.7%
COC(C[C@@H](O)[C@@H](C)[C@H](O)COCc1ccccc1)OC | 78.0% | 3.8% | ? | -0.1%
O=C(C1COc2ccccc2O1)N1CCN(c2ccccc2Cl)CC1 (stereo unspecified) | -17.7% | -8.8% | ? | nt
Cc1ccc(Nc2nc(N3CCOCC3)c3ccccc3n2)cc1 | nt | -21.1% | 10.4µM* | -107.6%
CCN(CC(=O)Nc1c(F)cccc1F)C(=O)CSc1nnc(-c2ccco2)n1CC | -3.9% | -9.5% | 16.7% | 3.1%
Cc1ccc(S(=O)(=O)N2CCN(C(=O)CCn3cncn3)CC2)cc1C | 35.6% | -0.9% | 2.6% | 5.6%
